Laboratory results reported in PubChem BioAssay AID720509 (The Scripps Research Institute Molecular Screening Center, 2013).
Hit rate of the full screen: of about 370,000 compounds, about 760 (0.21%) were called active. The sample as a whole holds a higher share of actives than the screen did. Unmarked numbers belong to inactive results.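 Rule for the calls: active = inhibition above a per-campaign cutoff: mean of compounds within control limits plus 3 SD (cut at about 15% in these data); inactive = the rest.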

Target: Fibrinogen beta chain (Homo sapiens) (UniProt P02675)
Sequence (P02675 whole entry, looked up): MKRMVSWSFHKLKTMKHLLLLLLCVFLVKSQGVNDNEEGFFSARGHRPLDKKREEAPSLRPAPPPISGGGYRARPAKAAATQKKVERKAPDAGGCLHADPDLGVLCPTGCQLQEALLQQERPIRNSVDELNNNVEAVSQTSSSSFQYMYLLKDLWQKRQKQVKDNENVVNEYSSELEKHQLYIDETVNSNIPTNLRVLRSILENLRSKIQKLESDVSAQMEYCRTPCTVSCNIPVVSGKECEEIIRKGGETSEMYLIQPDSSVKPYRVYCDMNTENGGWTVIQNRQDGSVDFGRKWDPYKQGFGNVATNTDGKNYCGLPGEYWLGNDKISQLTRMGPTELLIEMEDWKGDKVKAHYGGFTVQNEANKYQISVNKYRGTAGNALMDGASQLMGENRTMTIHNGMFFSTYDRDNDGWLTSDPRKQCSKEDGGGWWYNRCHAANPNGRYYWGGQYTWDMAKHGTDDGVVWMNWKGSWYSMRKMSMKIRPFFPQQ
Experiment: small molecules displacing Tn6 from DD(E) complex – biochemical, fluorescence polarization, human fibrin, Tn6 probe, primary screen (AID 720509);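 note: 0% = median of all compound wells on the plate and 100% = blocking peptide control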
Details: Fibrin DD(E) TRITC-Tn6 fluorescence polarization displacement; at 8.3 µM; hits give high values

Compound | inhibition
O=C(CSc1n[nH]c(-c2cccnc2)n1)Nc1ccnc2ccccc12 | -0.07%
CCc1cc(-c2nnc(SCC(=O)NC3CC3)n2C)cs1 | 18.6% (active)
CCc1nc2ccccc2c(C(=O)OC2CCCCC2=O)c1C (stereo not drawn) | -0.37%
COc1ccc(CNc2c(CO)cnc3c2cnn3C)cc1 | -2.59%
CCOCC(=O)NCc1ccc2c(c1)cc(C)n2C | 22.7% (active)
CC(C)N(c1ccccc1)c1ncnc(NCCC(=O)O)c1[N+](=O)[O-] | 0.23%
O=C(c1ccc2c(c1)N(Cc1ccc(F)cc1)C(=O)CS2)N1CCOCC1 | -0.8%
O=C(NC1CCCCC1)c1ccc(CNc2c(N3CCOCC3)c(=O)c2=O)cc1 | -6.33%
O=C(CCl)NNc1cccc(Cl)n1 | 30.8% (active)
CN1c2ccc(C=O)c3c(C=O)ccc(c23)N(C)C1(C)C | 29.5% (active)
COc1ccc(-c2c(C)nn3c(N4CCC(C(=O)N5CCCCC5)CC4)cc(C)nc23)cc1OC | -3.53%
CCOC(=O)N1CCC(NC(=O)C(NS(=O)(=O)c2ccc3c(c2)CCN3C(=O)CC)C(C)C)CC1 (stereo not drawn) | 0.83%
COc1ccc(NC(=O)C2=NNC(=O)CC2)cc1S(=O)(=O)N1CCCCC1 | 3.03%
O=C(Nc1ccc2cn[nH]c2c1)c1ccc(S(=O)(=O)N2CCOCC2)cc1 | 3.58%
CC(C)(C)OC(=O)C[C@@H]1C/C=C\C[C@@H](CC(=O)N[C@@H](CO)Cc2ccccc2)C(=O)N2CCC[C@H]2COC1=O | -2.9%
COc1ccc(-c2c(-c3cc(OC)cc(OC)c3)n(C)c3ccc(-c4ccn[nH]4)cc23)cc1 | 7.03%
CN1CCN(S(=O)(=O)c2ccc(Nc3ccc(F)cc3)nc2)CC1 | -3.71%
Cc1sc2ncn(CC(=O)NCCCC(=O)N(C)Cc3ccccc3)c(=O)c2c1C | 6.86%
O=C(CCN1C(=O)[C@H]2CC=CC[C@H]2C1=O)NCc1nc(-c2ccccc2)no1 | 1.52%
CCOC(=O)N1CCN(Cc2nc(N)nc(Nc3ccc(C)cc3)n2)CC1 | 17% (active)

Compound | inhibition
Cc1nnsc1C(=O)NCc1c(F)cccc1Cl | 2.62%
COc1ccc(Nc2nc(-c3ccccc3)cs2)cc1 | 16.7% (active)
COc1ccc(C(=O)OCc2cc(=O)n3ccsc3n2)cc1F | -0.34%
O=S(=O)(Nc1ccc(-n2cnnn2)cc1)c1ccc(Cl)cc1 | -1.46%
O=C(NCC(F)(F)F)c1ccc(S(=O)(=O)NCCc2ccc3c(c2)OCCO3)cc1 | 0.28%
CC(=O)OC(C)C[N+](C)(C)C (stereo not drawn) | 3.71%
COc1cc(OC)cc(-c2c(-c3cccs3)c3cc(-c4ccc(OC)cc4F)ccc3n2C)c1 | 8.62%
Cc1ccc(C)c(C(C)NC(=O)C2CCCO2)c1 (stereo not drawn) | 0.84%
Oc1ccc(N=Cc2sc3ccccc3c2Cl)cc1 | 36.1% (active)
C[C@@H]1CN([C@H](C)CO)C(=O)CCCn2cc(nn2)CO[C@H]1CN(C)S(=O)(=O)c1ccc(Oc2ccccc2)nc1 | -1.11%
CC(C)Oc1cc(F)ccc1-c1cc(C(=O)Nc2cccc(Cl)c2)[nH]n1 | -6.05%
CCOc1ccc(C(=O)Nc2cc(Cl)ccc2-n2cncn2)cc1OC | 2.72%
O=C(NNc1cc(Cl)cc(Cl)c1)c1c(F)cccc1Cl | 1.43%
O=C(CN1CCc2ccccc2C1)Nc1cccc(S(=O)(=O)N2CCOCC2)c1 | 4.91%
Cc1ccc(CNC(=O)COc2ccc3c(c2)CCC3)cc1 | -1.34%
Cc1nn(C)cc1N1C(=O)c2cccc3c(N)ccc(c23)C1=O | 19.6% (active)
C=C(C)CSc1nnc(-c2ccc(C)cc2)n1N | 2.43%
O=[N+]([O-])c1ccccc1N/N=C1\CCc2ccccc21 | -1.87%
O=C(Nc1ccc(Cl)cc1)Nc1ccc(Oc2cccnc2)nc1 | -12.2%
C=CCNC(=S)N1CCN(CCN=Cc2c(C)[nH]n(-c3ccc([N+](=O)[O-])cc3)c2=O)CC1 | -4.37%

Compound | inhibition
CSc1ccccc1OCc1cc(C(=O)N2C[C@H]3CC[C@H]2C3)no1 | 8.52%
Cc1ccc(-c2nn(-c3ccccc3)cc2/C=C/C(=O)Nc2cccc(S(N)(=O)=O)c2)cc1 | 52% (active)
COc1ccc([C@H]2OC(=O)C[C@H]2C(=O)N2CCN(c3ccccc3F)CC2)cc1OC | -0.84%
COc1ccc(C2/C=C\CN(S(=O)(=O)c3cccs3)CC(=O)N2Cc2ccc(F)cc2)cc1 (stereo not drawn) | -0.69%
CCc1ccc(NC(=O)CN2CCC(C(=O)c3ccc(OC)cc3)CC2)cc1 | 3.02%
Cc1nnsc1S(=O)(=O)Cc1ccccc1Cl | 16.3% (active)
Cc1ccc(-c2nc(C)sc2CC(=O)O)cc1 | 16.2% (active)
Cc1cc(NC(=O)CCC(=O)N(Cc2ccccc2)C(C(=O)NC2CCCC2)c2ccc(C)o2)no1 (stereo not drawn) | -2.98%
S=c1[nH]cc(-c2ccc(Cl)cc2)n1-c1ccccc1 | 1.55%
Cc1ccc(NC(=O)C(C)Sc2nnc(C3CC3)n2C2CC2)cc1S(=O)(=O)N1CCOCC1 (stereo not drawn) | -3.46%
Cc1ccc(S(=O)(=O)NCC(=O)NNC(=O)c2ccc(Br)cc2)cc1C | 0.07%
O=C(COc1ccc(Cl)cc1)NCCSc1ccccc1 | -0.51%
Cc1nc(-c2ccc(F)cc2)c(CC(=O)N2CCN(S(=O)(=O)c3ccc(F)cc3)CC2)s1 | -5.03%
CCCCNC(=O)c1ccccc1NC(=O)c1ccccc1N(C)S(C)(=O)=O | 2.47%
Cn1cc(-c2ccccc2)cc(C#N)c1=O | -5.81%
COCCN(Cc1nc(-c2ccc(C(F)(F)F)cc2)no1)C(C)C | -5.72%
CCCN(CC(=O)Nc1ccc(OC)c(OC)c1)CC(=O)Nc1ccc(F)c(F)c1F | 7.52%
CCN(CC)C(=O)CC[C@@H]1CC[C@]2(CCCN(S(=O)(=O)C3CCCCC3)C2)O1 | -5.4%
